Source: PubChem BioAssay (National Center for Advancing Translational Sciences (NCATS))
DT40 TDP1 CPT – qHTS for Inhibitors of human tyrosyl-DNA phosphodiesterase 1 (TDP1): qHTS in cells in presence of CPT | AID 686979, 2013 | chicken DT40 Tdp1-/-;hTDP1 cells + 20 nM CPT, ATP luminescence, 48 h | 420,000 compounds, 12% hits | Potency, µM (titrated, usually from 46.2 µM), hits mostly inhibitors; further: nearly all actives have a fitted effect of over 55% in size
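Chicken DT40 Tdp1-/- cells stably complemented with human TDP1 were seeded at 400 cells/well in medium containing 20 nM camptothecin, exposed to pin-transferred compounds, and grown at 37 °C for at least 48 hr. Viability was read as ATP luminescence.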
DT40 TDP1 no CPT – qHTS for Inhibitors of human tyrosyl-DNA phosphodiesterase 1 (TDP1): qHTS in cells in absence of CPT; AID 686978, 2013; DT40 Tdp1-/- hTDP1 cells, no CPT, ATP luminescence, 48 h; 420,000 compounds, 15% hits; Potency, µM (highest dose often 46.2 µM), hits mostly inhibitors; further: nearly all actives have a fitted effect of over 55% in size
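Seeded 400 DT40-hTDP1 cells/well (vehicle DMSO, no 20 nM CPT); pinned compounds; ≥48 hr at 37 °C; CellTiter-Glo luminescence as viability measure.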
RORgamma inh – qHTS for inhibitors of ROR gamma transcriptional activity; AID 2551, 2010; 310,000 compounds, 5.4% hits; Potency, µM (highest dose often 53.6 µM), actives largely listed as inhibitors; Drosophila S2 Gal4-RORgamma UAS-luciferase reporter, 20 h; further: nearly all actives have a fitted effect of over 60% in size
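Schneider cells (Drosophila), stable Gal4 DBD–ROR gamma + UAS-luc; 1 hr cmpd preincubation; Cu2+ induction 700 uM final; 20 hr ambient; luminescence.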
TDP1 block – qHTS Assay for Inhibitors of Tyrosyl-DNA Phosphodiesterase (TDP1). Tyrosyl-DNA phosphodiesterase 1 (Homo sapiens), Q9NUW8. recombinant TDP1, AlphaScreen DNA substrate cleavage. Potency, µM (doses to about 130 µM), actives largely listed as inhibitors. 350,000 compounds, 0.28% hits; further: nearly all actives have a fitted effect of over 40% in size
Target sequence (Q9NUW8 whole entry, looked up): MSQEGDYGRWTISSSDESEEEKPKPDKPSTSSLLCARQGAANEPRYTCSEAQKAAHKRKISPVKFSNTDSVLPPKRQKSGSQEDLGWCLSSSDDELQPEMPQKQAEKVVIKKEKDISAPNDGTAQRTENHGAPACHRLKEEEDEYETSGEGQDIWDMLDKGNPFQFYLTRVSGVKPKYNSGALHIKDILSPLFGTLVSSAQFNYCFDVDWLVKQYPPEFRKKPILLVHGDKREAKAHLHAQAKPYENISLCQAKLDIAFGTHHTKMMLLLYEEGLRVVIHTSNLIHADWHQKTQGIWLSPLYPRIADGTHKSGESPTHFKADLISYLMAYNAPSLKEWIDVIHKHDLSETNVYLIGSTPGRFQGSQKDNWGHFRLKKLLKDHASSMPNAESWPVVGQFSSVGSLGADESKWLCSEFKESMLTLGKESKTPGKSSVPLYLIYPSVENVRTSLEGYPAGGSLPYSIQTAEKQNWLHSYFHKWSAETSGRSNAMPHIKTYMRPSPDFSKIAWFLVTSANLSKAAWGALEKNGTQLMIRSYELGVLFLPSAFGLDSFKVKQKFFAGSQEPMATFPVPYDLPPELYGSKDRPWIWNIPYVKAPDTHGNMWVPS
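AlphaScreen read-out: signal falls as enzyme removes the 3' tyrosine-FITC from a 5'-biotinylated DNA oligo (15 nM, 5 min, RT). Enzyme was E. coli-made recombinant Tdp1 at 1 nM, exposed to compound for 15 min beforehand; beads 10 ug/ml, 10 min.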
VP16 counter – VP16 counterscreen qHTS for inhibitors of ROR gamma transcriptional activity; Drosophila S2 Gal4-VP16 UAS-luciferase, luminescence, 20 h; Potency, µM (doses to about 53.6 µM), hits mostly inhibitors; 310,000 compounds, 3.5% hits; AID 2546, 2010;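 further: Gal4-VP16 expression switched on by copper sulfate through the metallothionein promoter; nearly all actives have a fitted effect of over 50% in size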
A number is an active result; – = inactive; ? = inconclusive; · = no result given; [ ] = another dose, or the depositor's remark. An excerpt weighted towards active compounds, which were near 19% of everything screened. The call rests on the fitted dose curve; in most records, active means well fitted curve in the direction sought with a large enough effect; inconclusive means small, poorly fitted or top-dose-only effect, or another doubt; inactive means no such curve, though single readings can be large; an effect the other way counts as inactive or inconclusive.

SMILES | DT40 TDP1 CPT | DT40 TDP1 no CPT | RORgamma inh | TDP1 block | VP16 counter
COc1ccc(C(=O)/C=C/c2cn(CC(O)CN(CC(C)C)CC(C)C)c3ccccc23)cc1OC (stereo unspecified) | · | · | · | – | ·
CCN(CC)C(=O)c1sc(NC(=O)C(C)C)c(C#N)c1C | – | – | – | – | –
Cc1cc(C)nc(NC(=S)NC(=O)c2ccccc2)n1 | – | – | ? | · | ?
COCCNC(=O)c1ccc(CS(=O)(=O)c2ccc(C)cc2)o1 | – | – | – | – | –
COc1ccc(F)cc1-c1cc(C(=O)NCc2cccc(Cl)c2)[nH]n1 | ? | – | · | · | ·
Cc1ccccc1N/N=C/c1sc(=O)n(Cc2cccc(C(=O)O)c2)c1Cl | ? | 20.6µM | – | · | –
Cc1cc(NC(=O)CCN2C(=O)/C(=C\c3ccccc3Cl)SC2=S)no1 | ? | – | – | – | –
Cc1ccc(S(=O)(=O)N2[C@H](CC(=O)OCc3ccccc3)OC[C@@H]2C)cc1 | – | ? | · | · | ·
CCOC(=O)c1ccc(NC(=O)CSc2nc(=O)n3cccc(C)c3n2)cc1 | 21µM | 13µM | · | – | ·
Cc1ccc(-c2nc3ccc(Br)cn3c2Cc2cccc(F)c2)cc1 | 16µM | ? | · | · | ·
COc1cc(-c2cnc3c(NC=O)cc(-c4cccc(C(=O)NCCN(C)C)c4)cn23)cc(OC)c1OC | ? | 15µM | · | · | ·
CCc1ccc(C2CC(=O)Nc3c2c(=O)nc2c(C)cccn32)cc1 (stereo unspecified) | – | – | – | – | –
CS(=O)(=O)N1CCc2cc(C(=O)Nc3ccc(Cl)c(C(F)(F)F)c3)ccc21 | 18µM | 8.2µM | · | – | ·
CCN1C(=O)[C@H]2[C@H]3CN=C(SCc4ccccc4)N3[C@@](Cc3ccccc3)(C(=O)OC)[C@H]2C1=O | ? | ? | · | – | ·
CCCC(=O)Nc1ccccc1-c1nnn(CC(=O)Nc2ccc(OC)cc2)n1 | ? | 21µM | –[0.365 µM] | – | ·
Cc1ccc(C)c(OCCn2cc(C(=O)c3ccco3)c3ccccc32)c1 | 21µM | 13µM | · | – | ·
CCOC(=O)C1C(=O)CC(C)(O)C(C(=O)OCC)C1c1ccco1 (stereo unspecified) | 18µM | 21µM | – | – | –
CC(=O)c1ccc(NC(=O)C2CCC(CNS(=O)(=O)c3ccc(Br)s3)CC2)cc1 (stereo unspecified) | – | – | · | – | ·
O=C1CC(c2cccc([N+](=O)[O-])c2)c2cc3c(cc2N1)CCC3 (stereo unspecified) | 18.4µM | 25.9µM | – | – | ?
Cc1ccc(NC(=O)c2ccc(N/N=C/c3cccc(O)c3)c([N+](=O)[O-])c2)cc1 | 9.2µM | 12µM | ? | – | ?
Cc1ccc(OCC(=O)NC(=S)Nc2cccc(C)n2)cc1 | – | – | – | – | –
CCC(CC)C(=O)Nc1cccc(-c2nc3ccccc3s2)c1 | 21µM | ? | · | – | ·
CCCCC(CC)C(=O)Nc1cc(=O)[nH]c2nc3ccccc3n12 (stereo unspecified) | – | – | – | · | –
COC(=O)Nc1ccc(S(=O)(=O)N2CCC(C(=O)N(C)C3CCCCC3)CC2)cc1 | ? | 25.9µM | – | – | –
CCc1ccccc1N(CC(=O)N1CCCC1)S(C)(=O)=O | – | – | – | – | –
Cc1cccc(-n2c(N)cc(=O)nc2SCC(=O)Nc2nnc(CC(C)C)s2)c1 | · | · | – | – | –
COc1ccc(OC)c(NS(=O)(=O)c2ccc(-c3cc(C)no3)s2)c1 | 1.3µM | 0.58µM | · | – | ·
COc1ccc(-n2nnnc2C2c3ccccc3C(=O)N2C2CCN(Cc3ccccc3)CC2)cc1 (stereo unspecified) | ? | 16.4µM | · | · | ·
CCNC(=S)N/N=C/c1cn(Cc2ccccc2F)c2ccccc12 | 6.5µM | 5.8µM | – | – | –
O=C(O)c1ccc(Nc2nc3c(s2)CCCC3)cc1 | – | – | 1.26µM | – | 3.55µM
